Assay results taken from the supplement of paper PMC8699584.
Values joined by “and” are separate entries in the source; they are usually repeats but may differ in a detail not shown here. Equal entries are not always repeated. Structures can show the parent of a compound that is named as a salt. ± gives the standard deviation of the averaged measurements.

Tested on: Molm13
Assay: cell viability relative to DMSO control (bortezomib = 0%); higher = less growth inhibition
Settings: 10 nM; 72 h
How it was run: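 Acute myeloid leukemia cells, 1000 per well in 50 µL, were incubated for 72 h on 384-well plates with 679 approved and investigational compounds, each at a single 10 nM dose. Viability was read by CellTiter-Glo luminescence. Values were expressed as percentages through per-plate linear regression against DMSO-treated (100%) and positive-control-treated (0%) cells.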

| Structure (SMILES) | cell viability |
| --- | --- |
| C[C@@H]1O[C@@H](Oc2c(-c3cc(O)c(O)c(O)c3)oc3cc(O)cc(O)c3c2=O)[C@H](O)[C@H](O)[C@H]1O [Myricetrin] | 89.1 ± 14% |
| N#CCC(C1CCCC1)n1cc(-c2ncnc3[nH]ccc23)cn1 (stereo not given) | 112 ± 15% |
| COC(=O)[C@]12CCC(C)(C)C[C@H]1[C@H]1C(=O)C=C3[C@@]4(C)C=C(C#N)C(=O)C(C)(C)[C@@H]4CC[C@@]3(C)[C@]1(C)CC2 [Bardoxolone Methyl] | 102 ± 6.8% |
| Cc1c(CN2CCN(S(C)(=O)=O)CC2)sc2c(N3CCOCC3)nc(-c3cnc(N)nc3)nc12 | 106 ± 16% |
| CC(=O)Nc1nc(C)c(-c2ccc(Cl)c(S(=O)(=O)NCCO)c2)s1 | 104 ± 3.5% |
| CN1CCN(c2ccc(Nc3cc(-c4cccc(-n5ccc6cc(C7CC7)cc(F)c6c5=O)c4CO)cn(C)c3=O)nc2)CC1 | 99.6 ± 8.6% |
| O=c1c(O)c(-c2cc(O)c(O)c(O)c2)oc2cc(O)cc(O)c12 [Myricetin] | 106 ± 20% |
| O=C(Nc1ccccc1C(=O)NC1CCCCNC1=O)c1cc2ccccc2s1 (stereo not given) | 98.3 ± 4.7% |
| COc1ccc(C2CC(=O)c3c(O)cc(OC4OC(COC5OC(C)C(O)C(O)C5O)C(O)C(O)C4O)cc3O2)cc1OC (stereo not given) [Methyl hesperidin] | 109 ± 12% |
| CNC(=O)c1ccccc1Oc1nc(Nc2cc(OC)c(OC)c(OC)c2)ncc1Br | 98.7 ± 26% |
| O=C(Nc1nc2ccc(NC(=O)C34CC5CC(CC(C5)C3)C4)cc2s1)c1ccccc1 | 117 ± 12% |
| Cc1ccc(NC(=O)c2ccc(CN3CCN(C)CC3)cc2)cc1Nc1nc(-c2cccnc2)cs1 [Masitinib (AB1010)] | 98.2 ± 12% |
| c1cc(-c2cnn3cc(-c4ccc(N5CCNCC5)cc4)cnc23)c2cccnc2c1 | 107 ± 1.7% |
| c1cc(-c2cnn3cc(-c4ccc(OCCN5CCCCC5)cc4)cnc23)ccn1 [Dorsomorphin dihydrochloride] | 58.3 ± 6.7% |
| N#CCC(=O)NN [Cyanoacetohydrazide] | 128 ± 1.3% |
| CNC(=O)c1cccc(-c2ccc3c(N4CCOC[C@@H]4C)nc(N4CCOC[C@@H]4C)nc3n2)c1 | 83.69 ± 0.63% |
| N[C@@H]1CCCN(c2c(/C=C3\SC(=O)NC3=O)cccc2-c2ccccc2)C1 | 103 ± 1.3% |
| C=CC(=O)Nc1cc2c(Nc3ccc(F)c(Cl)c3)ncnc2cc1OCCCN1CCOCC1 [Canertinib (hydrochloride)] | 93.9 ± 14% |
| COc1cc2ncnc(Nc3ccc(O)cc3)c2cc1OC | 116 ± 5% |
| COc1ccc2cc1Oc1ccc(cc1)C[C@H]1c3cc(c(OC)cc3CCN1C)Oc1c(O)c(OC)cc3c1[C@H](C2)N(C)CC3 [(+)-Fangchinoline] | 116 ± 13% |

| Structure (SMILES) | cell viability |
| --- | --- |
| N#Cc1ccc2[nH]c(O)c(-c3ccc(CN4CCOCC4)cn3)c2c1 | 112 ± 0.85% |
| Nc1cc(C(F)(F)F)c(-c2cc(N3CCOCC3)nc(N3CCOCC3)n2)cn1 [BKM120 (NVP-BKM120, Buparlisib)] | 93.7 ± 4.8% |
| COc1ccc([C@@H]2OC[C@H]3[C@@H]2CO[C@@H]3c2ccc(O[C@@H]3O[C@H](CO)[C@@H](O)[C@H](O)[C@H]3O)c(OC)c2)cc1OC [Forsythin] | 123 ± 20% |
| CCS(=O)(=O)N1CC(CC#N)(n2cc(-c3ncnc4[nH]ccc34)cn2)C1 | 122 ± 31% |
| C=CC(=O)Nc1cccc(Nc2nc(Nc3ccc(N4CCN(C(C)=O)CC4)cc3OC)ncc2C(F)(F)F)c1 [Rociletinib (CO-1686, AVL-301)] | 108 ± 10% |
| N=C(N)NC(=N)NCCc1ccccc1 [Phenformin hydrochloride] | 91.3 ± 30% |
| O=C(c1ccc(F)c(F)c1Nc1ccc(I)cc1F)N1CC(O)([C@@H]2CCCCN2)C1 [Cobimetinib] | 87.1 ± 14% |
| CC1(C)CNc2cc(NC(=O)c3cccnc3NCc3ccncc3)ccc21 [Motesanib (AMG-706)] | 106 ± 20% |
| COc1cc(Nc2c(C#N)cnc3cc(OCCCN4CCN(C)CC4)c(OC)cc23)c(Cl)cc1Cl [Bosutinib] | 112 ± 24% |
| Cn1cc(C2=C(c3ccc(Cl)cc3Cl)C(=O)NC2=O)c2ccccc21 | 96.9% and 84.3% |
| CN(C)Cc1cccc(N=C(c2ccccc2)c2c(O)[nH]c3cc(C(=O)N(C)C)ccc23)c1 | 108 ± 4.4% |
| COc1cc(OC)c(/C=C/S(=O)(=O)Cc2ccc(OC)c(OP(=O)(O)O)c2)c(OC)c1 [Briciclib] | 114 ± 25% |
| CCn1c(N)c(C(=O)NC)c(=O)c2ccc(C#CC(C)(O)COC)nc21 (stereo not given) | 110 ± 4.6% |
| CC[C@@H]1C(=O)N(C)c2cnc(Nc3ccc(C(=O)NC4CCN(C)CC4)cc3OC)nc2N1C1CCCC1 | 64.7 ± 9.6% |
| Cn1cc(/C=C2\C(=O)Nc3cccnc32)c2ccccc21 | 104 ± 17% |
| CN1CCN(c2nc(C3=C(c4c[nH]c5ccccc45)C(=O)NC3=O)c3ccccc3n2)CC1 [Sotrastaurin] | 99 ± 21% |
| Cc1ccc(CNc2ncnc3ccc(-c4ccc(CO)o4)cc23)o1 | 118 ± 2% |
| Cc1c(CN2CCN(C(=O)[C@H](C)O)CC2)sc2c(N3CCOCC3)nc(-c3cnc(N)nc3)nc12 [Apitolisib (GDC-0980, RG7422)] | 108 ± 2.2% |
| CCOC(=O)c1cnc2ccc(-c3cncc(NS(=O)(=O)c4ccccc4)c3)cn12 | 99.7 ± 8.9% |
| COc1cc2nccc(Oc3ccc(NC(=O)C4(C(=O)Nc5ccc(F)cc5)CC4)cc3)c2cc1OC [XL184(Cabozantinib malate)] | 15 ± 7.9% |
